Measurements published in PubChem BioAssay AID1159580 (chemical genetic matrix, 2015).
Screen size: about 5,500 compounds; about 2,000 (36%) were called active. Not shown: some 18% with an inconclusive outcome. Rule as the data show it: active = normalized growth mostly below about 0.91 (no sharp cut-off); inconclusive = no clear call, values can overlap the other calls; inactive = mostly above about 0.92. The list shows a part of the results.

Experiment: chemical genetic growth profiling, strain panel (AID 1159580);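 also: tested at 20 µM; growth read once vehicle control cultures reached saturation at 30 °C; 1 = growth at the plate median or of vehicle wells; lower values mean less growth of the strain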
Details: S. cerevisiae deletion strains, growth OD
[1] = locus YAR019C, strain CDC15, stronger effect = lower value
[2] = locus YBL105C, strain PKC1, stronger effect = lower value
[3] = locus YBR135W, strain CKS1, stronger effect = lower value
[4] = locus YBR136W, strain MEC1, stronger effect = lower value
[5] = locus YBR160W, strain CDC28, stronger effect = lower value
[6] = locus YDL017W, strain CDC7, stronger effect = lower value
[7] = locus YDL028C, strain MPS1, stronger effect = lower value
[8] = locus YDL101C, strain DUN1, stronger effect = lower value
[9] = locus YDL108W, strain KIN28, stronger effect = lower value
[10] = locus YDL132W, strain cdc53, stronger effect = lower value
[11] = locus YDL214C, strain PRR2, stronger effect = lower value
[12] = locus YDR052C, strain DBF4, stronger effect = lower value
[13] = locus YDR054C, strain cdc34, stronger effect = lower value
[14] = locus YDR226W, strain ADK1, stronger effect = lower value
[15] = locus YDR477W, strain SNF1, stronger effect = lower value
[16] = locus YER123W, strain YCK3, stronger effect = lower value
[17] = locus YER133W, strain GLC7, stronger effect = lower value
[18] = locus YFL009W, strain cdc4, stronger effect = lower value
[19] = locus YFL029C, strain CAK1, stronger effect = lower value
[20] = locus YFR003C, strain YPI1, stronger effect = lower value
[21] = locus YFR019W, strain FAB1, stronger effect = lower value
[22] = locus YFR028C, strain CDC14, stronger effect = lower value
[23] = locus YGR040W, strain KSS1, stronger effect = lower value
[24] = locus YGR052W, strain FMP48, stronger effect = lower value
[25] = locus YGR092W, strain DBF2, stronger effect = lower value
[26] = locus YHR030C, strain SLT2, stronger effect = lower value
[27] = locus YHR079C, strain IRE1, stronger effect = lower value
[28] = locus YHR082C, strain KSP1, stronger effect = lower value
[29] = locus YHR205W, strain SCH9, stronger effect = lower value
[30] = locus YIL147C, strain SLN1, stronger effect = lower value
[31] = locus YJL095W, strain BCK1, stronger effect = lower value
[32] = locus YJL128C, strain PBS2, stronger effect = lower value
[33] = locus YJL157C, strain FAR1, stronger effect = lower value
[34] = locus YJR016C, strain ILV3, stronger effect = lower value
[35] = locus YJR066W, strain TOR1 (second series), stronger effect = lower value
[36] = locus YJR066W, strain TOR1, stronger effect = lower value
[37] = locus YKL048C, strain ELM1, stronger effect = lower value
[38] = locus YKL067W, strain YNK1, stronger effect = lower value
[39] = locus YKL101W, strain HSL1, stronger effect = lower value
[40] = locus YKL193C, strain SDS22, stronger effect = lower value
[41] = locus YKL203C, strain TOR2, stronger effect = lower value
[42] = locus YLR113W, strain HOG1, stronger effect = lower value
[43] = locus YLR133W, strain CKI1, stronger effect = lower value
[44] = locus YLR403W, strain SFP1, stronger effect = lower value
[45] = locus YML070W, strain DAK1, stronger effect = lower value
[46] = locus YMR001C, strain CDC5, stronger effect = lower value
[47] = locus YMR205C, strain PFK2 (second series), stronger effect = lower value
[48] = locus YMR277W, strain FCP1, stronger effect = lower value
[49] = locus YNL006W, strain LST8, stronger effect = lower value
[50] = locus YNL020C, strain ARK1, stronger effect = lower value
[51] = locus YNL161W, strain CBK1, stronger effect = lower value
[52] = locus YNL183C, strain NPR1, stronger effect = lower value
[53] = locus YNL207W, strain RIO2, stronger effect = lower value
[54] = locus YNL222W, strain SSU72, stronger effect = lower value
[55] = locus YNL307C, strain MCK1 (second series), stronger effect = lower value
[56] = locus YOL078W, strain AVO1, stronger effect = lower value
[57] = locus YOL136C, strain PFK27, stronger effect = lower value
[58] = locus YOR061W, strain CKA2, stronger effect = lower value
[59] = locus YOR119C, strain RIO1, stronger effect = lower value
[60] = locus YOR231W, strain MKK1, stronger effect = lower value
[61] = locus YOR329C, strain SCD5, stronger effect = lower value
[62] = locus YPL031C, strain PHO85, stronger effect = lower value
[63] = locus YPL153C, strain RAD53, stronger effect = lower value
[64] = locus YPL204W, strain HRR25, stronger effect = lower value
[65] = locus YPL209C, strain IPL1, stronger effect = lower value
[66] = locus YPL256C, strain CLN2, stronger effect = lower value
[67] = locus YPR025C, strain CCL1, stronger effect = lower value
[68] = locus YPR106W, strain ISR1, stronger effect = lower value
[69] = locus YPR111W, strain DBF20, stronger effect = lower value
[70] = strain NNK1, stronger effect = lower value
[71] = strain TSCII, stronger effect = lower value

Measured: normalized growth

Cc1ccc(NNC(=O)c2cccs2)cc1Cl
inactive: [1] 0.969 | [2] 0.969 | [3] 0.971 | [4] 0.974 | [5] 0.957 | [6] 0.979 | [7] 0.972 | [8] 0.968 | [9] 0.967 | [10] 0.975 | [11] 0.964 | [12] 0.976 | [13] 0.966 | [14] 0.96 | [15] 0.974 | [16] 0.897 | [17] 0.966 | [18] 0.976 | [19] 0.966 | [20] 0.976 | [21] 0.958 | [22] 0.964 | [23] 0.963 | [24] 1.01 | [25] 0.824 | [26] 0.943 | [27] 0.97 | [28] 1.03 | [29] 0.964 | [30] 0.98 | [31] 0.984 | [32] 0.963 | [33] 0.952 | [34] 0.975 | [35] 0.925 | [36] 1.03 | [37] 0.945 | [38] 0.953 | [39] 0.963 | [40] 0.968 | [41] 1.03 | [42] 0.876 | [43] 0.968 | [44] 0.929 | [45] 0.918 | [46] 0.979 | [47] 0.961 | [48] 0.974 | [49] 0.975 | [50] 0.963 | [51] 0.966 | [52] 0.979 | [53] 0.976 | [54] 0.961 | [55] 0.922 | [56] 0.972 | [57] 0.943 | [58] 0.894 | [59] 1.02 | [60] 0.914 | [61] 0.978 | [62] 0.964 | [63] 0.949 | [64] 0.959 | [65] 0.967 | [66] 0.948 | [67] 0.969 | [68] 0.973 | [69] 0.962 | [70] 0.991 | [71] 0.972

Cc1cc(Cl)ccc1NNC(=O)c1sccc1Cl
active: [8] 0.907 | [12] 0.898 | [14] 0.894 | [26] 0.152 | [31] 0.194 | [34] 0.898 | [42] 0.779 | [49] 0.898 | [51] 0.89 | [65] 0.899 | [66] 0.803 | [71] 0.878
inactive: [1] 0.892 | [2] 0.912 | [3] 0.908 | [4] 0.9 | [5] 0.913 | [6] 0.915 | [7] 0.912 | [9] 0.907 | [10] 0.928 | [11] 0.869 | [13] 0.882 | [15] 0.861 | [16] 0.787 | [17] 0.794 | [18] 0.893 | [19] 0.883 | [20] 0.911 | [21] 0.907 | [22] 0.894 | [23] 0.861 | [24] 0.861 | [25] 0.7 | [27] 0.859 | [28] 0.884 | [29] 0.878 | [30] 0.913 | [32] 0.89 | [33] 0.864 | [35] 0.874 | [36] 0.835 | [37] 0.872 | [38] 0.861 | [39] 0.917 | [40] 0.893 | [41] 0.912 | [43] 0.878 | [44] 0.831 | [45] 0.836 | [46] 0.894 | [47] 0.844 | [48] 0.905 | [50] 0.885 | [52] 0.858 | [53] 0.9 | [54] 0.896 | [55] 0.811 | [56] 0.888 | [57] 0.84 | [58] 0.876 | [59] 0.91 | [60] 0.823 | [61] 0.909 | [62] 0.861 | [63] 0.803 | [64] 0.822 | [67] 0.902 | [68] 0.903 | [69] 0.882 | [70] 0.897

O=C(NNc1ccc(F)cc1F)c1sccc1Cl
active: [42] 0.858
inactive: [1] 0.974 | [2] 0.96 | [3] 0.978 | [4] 0.971 | [5] 0.971 | [6] 0.968 | [7] 0.975 | [8] 0.961 | [9] 0.977 | [10] 0.969 | [11] 0.924 | [12] 0.971 | [13] 0.957 | [14] 0.968 | [15] 0.927 | [16] 0.841 | [17] 0.952 | [18] 0.975 | [19] 0.962 | [20] 0.978 | [21] 0.916 | [22] 0.977 | [23] 0.912 | [24] 1 | [25] 0.879 | [26] 0.903 | [27] 0.96 | [28] 0.987 | [29] 0.925 | [30] 0.968 | [31] 0.939 | [32] 0.967 | [33] 0.926 | [34] 0.976 | [35] 0.86 | [36] 1.01 | [37] 0.927 | [38] 0.952 | [39] 0.913 | [40] 0.976 | [41] 0.985 | [43] 0.926 | [44] 0.917 | [45] 0.904 | [46] 0.974 | [47] 0.963 | [48] 0.984 | [49] 0.989 | [50] 0.939 | [51] 0.974 | [52] 0.956 | [53] 0.975 | [54] 0.975 | [55] 0.858 | [56] 0.968 | [57] 0.908 | [58] 0.83 | [59] 0.994 | [60] 0.914 | [61] 0.97 | [62] 0.944 | [63] 0.92 | [64] 0.914 | [65] 0.967 | [66] 0.894 | [67] 0.978 | [68] 0.957 | [69] 0.953 | [70] 0.967 | [71] 0.97
